# According to PubChem BioAssay (EPA / NIEHS):
# Where “and” joins values, the source holds several entries; their conditions need not be identical. Equal entries are not always repeated. The source holds several records for some structures; these can differ, active in one and inactive in another. Calls of active or inactive are those of the source. How the source made its calls: active means hit-call score of the fitted dose curve at least 0.9, where 1 is the maximum; inactive means score below 0.9.
# Assay: CCTE_Shafer_MEA_dev_network_spike_number: CCTE's Neural Network Formation Assay for Number of Network Spikes, Shafer Lab (AID 2284048);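 further: synchronized bursts across electrodes counted on days 5 7 9 12 and integrated as AUC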;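 on AC50: fit as a loss of signal meaning fewer network spikes than DMSO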
# Method: CCTE_Shafer_MEA_dev assay is conducted using Axion Biosystems 48 well microelectrode array (MEA) plates and Maestro recording system. Each well of the MEA plate contains a grid of 16 microelectrodes embedded in the culture surface. Electrically active cells, such as neurons, can be cultured over the electrodes, and electrical activity in these cells can be recorded extracellularly. The spontaneous firing of neurons is captured from each electrode on a microsecond timescale providing both temporally and spatially precise data. […] The CCTE_Shafer_MEA_dev assay uses primary cultures of rat cortical neurons. Recordings are made on days post-plating 5, 7, 9 and 12. As these cultures mature over time, neural networks develop functional activity and form cohesive networks in which electrical activity can be highly coordinated. CCTE_Shafer_MEA_dev_network_spike_number is 1 of 19 assay components of the CCTE_Shafer_MEA_dev assay. It measures the number of network spikes (temporally-clustered groups of action potential firing across multiple electrodes) during a recording in a microelectrode array (MEA) using Axion Biosystems Maestro 768 channel amplifier with the AxIS adaptive spike detector. To collapse across multiple recordings made on days post-plating 5, 7, 9 and 12, the trapezoidal area-under-the-curve of the component is calculated.Data from the assay component CCTE_Shafer_MEA_dev_network_spike_number was analyzed into 1 assay endpoint. This assay endpoint, CCTE_Shafer_MEA_dev_network_spike_number, was analyzed in the negative analysis fitting direction relative to DMSO as the negative control and baseline of activity. Using a type of functional reporter, gain or loss-of-signal activity can be used to understand electrical activity.
# On the day prior to culture, each well was coated thoroughly with 150 uL of 0.05% polyethyleneimine (PEI, Sigma Cat P3143) in 50 mM HEPES (Sigma Cat H7523) at a pH of 8. The plate was incubated at 37C for one hour. PEI was rinsed out with 500 uL of sterile water three times. Plates were stored at 4C until the day of culture. This culture was plated at a seeding density of 1.5 x 10^5 cells/well on a 48-well MEA plate, prepared as described above. Cells were administered via a 25 uL media/laminin ([…]; Sigma Cat L2020-1MG) drop directly onto the microelectrode array, as adding the cells with the laminin results in better attachment than pre-coating with laminin. After 2 hours, an additional 475 uL of cortical media was added and the cells returned to the incubator. Exposure starts at day 0 of plating and is continued over twelve days of network development until the experiment is terminated. Cells are fed with fresh medium on DIV 5 and 9, following the recordings on those days. The entire volume of media in the well is exchanged and any vehicle or compound treatment is renewed. Complete details are found in OP-NHEERL/ISTD/SBB/TJS/2015-03-r0 (available on request, email shafer.tim@epa.gov). Measurement of the electrical activity is non-invasive, and recordings can be made from the same plate over multiple different days of the culture. In cortical neurons, this allows for the measurement of extracellular action potentials over the period during which networks form in the MEA plate.
SMILES,outcome,AC50
CN/C(=N\[N+](=O)[O-])NCc1cnc(Cl)s1,inactive,
N#CN=C1SCCN1Cc1ccc(Cl)nc1,inactive,
CC(C)(C)C(=O)C(Oc1ccc(Cl)cc1)n1cncn1 (configuration not stated),inactive,
CCN(CC)c1nc(C)cc(OP(=S)(OC)OC)n1,inactive,
O=C(Nc1ccccc1-c1ccc(Cl)cc1)c1cccnc1Cl,inactive,
CS(=O)(=O)c1ccc(C(=O)C2C(=O)CCCC2=O)c([N+](=O)[O-])c1,inactive,
CC1(C)C(C=C(Cl)Cl)C1C(=O)OC(C#N)c1cccc(Oc2ccccc2)c1 (configuration not stated),inactive,2.98 µM (active)
CNC(=O)Oc1cccc2ccccc12,inactive,1 µM (active)
O=C1C2CC=CCC2C(=O)N1SC(Cl)(Cl)Cl (configuration not stated),inactive,
C=C(C)CN(CC)c1c([N+](=O)[O-])cc(C(F)(F)F)cc1[N+](=O)[O-],,23.2 µM (active)
CC(C)=CC1C(C(=O)OCc2coc(Cc3ccccc3)c2)C1(C)C (configuration not stated),inactive,
CCCN(CC)CC1COC2(CCC(C(C)(C)C)CC2)O1 (configuration not stated),,0.0933 µM (active)
CCOP(=O)(OCC)Oc1nc(Cl)c(Cl)cc1Cl,inactive,2.98 µM (active)
CC1(C)C(C(=O)OC(C#N)c2cccc(Oc3ccccc3)c2)C1(C)C (configuration not stated),,0.515 µM (active)
CCOC(=O)C(C)OC(=O)c1cc(Oc2ccc(C(F)(F)F)cc2Cl)ccc1[N+](=O)[O-] (configuration not stated),inactive,
CO/N=C(/C1=NOCCO1)c1ccccc1Oc1ncnc(Oc2ccccc2Cl)c1F,,527 nM (active) and 449 nM (active)
Cc1c(COC(=O)[C@@H]2[C@H](/C=C(\Cl)C(F)(F)F)C2(C)C)cccc1-c1ccccc1,,91.2 nM (active) and 495 nM (active)
CS(=O)(=O)c1cc(C(F)(F)F)ccc1C(=O)c1cnoc1C1CC1,inactive,
COP(=S)(OC)SCn1nnc2ccccc2c1=O,inactive,
COC(=O)N(C(=O)N1CO[C@@]2(C(=O)OC)Cc3cc(Cl)ccc3C2=N1)c1ccc(OC(F)(F)F)cc1,inactive,
COP(=S)(OC)Oc1ccc([N+](=O)[O-])c(C)c1,inactive,
CCSC(=O)N1CCCCCC1,inactive,
CCNC(=O)NC(=O)C(C#N)=NOC,inactive,
COP(=O)(OC)O/C(C)=C/C(=O)N(C)C,inactive,
